Assay results: PubChem BioAssay AID938 (National Center for Advancing Translational Sciences (NCATS), 2007)
In all, about 73,000 compounds went through this assay and about 1,800 (2.5%) were called active. Not shown: some 13% with an inconclusive outcome. This is one part of a sample in which actives are shown more often than they occur. A number with no mark means an inactive call. Calls follow the shape of the dose curve; as a rule, active = well fitted activation curve with a large enough effect; inconclusive = small, poorly fitted or top-dose-only effect; inactive = no such curve, though single readings can be large or run the other way.

Experiment: qHTS Assay for Agonists of the Thyroid Stimulating Hormone Receptor: Activators of Intracellular cAMP Concentrations in Parental HEK 293; also: nearly all actives have a fitted effect of over 55% in size; as to activation: % of control where 0% means no effect
Conditions: parental HEK293 CNG cAMP sensor, membrane potential fluorescence; series mostly up to 57.1 µM; activation: at the top concentration
Excerpt: NIH Chemical Genomics Center [NCGC]
NIH Molecular Libraries Screening Centers Network [MLSCN]
PI Name: Dr. Marvin Gershengorn
This cell based assay utilized a cyclic nucleotide gated ion channel (CNG) as a biosensor for cAMP induction. HEK 293 cells stably expressing the modified CNG were purchased from BD biosciences (http://www.atto.com/products/actone/features_benefits.shtml) . Stimulation of cAMP production causes the CNG to open and subsequent membrane depolarization to occur. A fluorescent membrane potential dye (BD biosciences) was utilized to detect cAMP stimulation in cells.
The cells were maintained in DMEM medium (Invitrogen) containing 10 % FBS (Hyclone), 100 units/ml Penicillin, 100 ug/ml Streptomycin (Invitrogen), and 250 ug/ml Geneticin (Invitrogen) and 1 ug/ml Puromycin (Invitrogen) at 37C in 5% CO2. This assay was used as a counterscreen to "qHTS Assay for Agonists of the Thyroid Stimulating Hormone Receptor", to control for compounds signaling through endogenous receptors and other targets of HEK 293 cells.
NCGC Assay Protocol Summary:
High Throughput Screening. Freshly passaged cells were dispensed into 1536-well assay plates at 4 ul/well in DMEM containing phenol red (Invitrogen), 10% FCS (Hyclone), and 100 units/ml Penicillin, 100 ug/ml Streptomycin (Invitrogen) and incubated at 37 C with 5% CO2 for 20 to 36 hrs before the robotic screening. The screen was initiated by addition of 4 ul/well membrane potential dye containing 100 uM RO 20-1724 (Sigma Aldrich), followed by 60 min incubation at room temperature to allow for dye equilibration across the cell membrane. 23 nl/well compound or control was then added to the assay plates, which were incubated for additional 30 min before reading a Envision fluorescence plate reader (Perkin Elmer) in bottom-read mode for fluorescence intensity (emission at 590 nm).
Keywords: cAMP, CNG Ion Channel, quantitative high throughput screening, qHTS, HTS, probe identification, CNG, cAMP, cyclic nucleotide gated ion channel PubChem
Potency is read from the fitted curve at half-maximal effect.

SMILES	activation	Potency
COCCn1c(-c2ccc(OC)c(OC)c2)nc2ccccc21	10.2%	
CCOC(=O)c1ccc(NC(=O)CS(=O)(=O)c2cn(CC)c3ccccc23)cc1	9.17%	
CCOC(=O)c1nc(-c2ccc3c(c2)OCO3)[nH]c1C	20.4%	
Cc1cc(C)n(C(=O)c2ccc(C)c(S(=O)(=O)N3CCOCC3)c2)n1	23.4%	
Cc1cc(OCC(=O)O)c(Cl)cc1Cl	18.1% [at 11.4 µM]	
Cc1ccc(C(=O)CSc2nc3ccccc3c(=O)n2N)o1	13.4%	
O=C(CC1CCCCC1)Nc1c2c(nn1-c1ccc(F)cc1)CS(=O)(=O)C2		15.8 µM (active)
Cc1nn(Cc2ccccc2)c(Cl)c1C(=O)OC1CCOC1=O (configuration not stated)	2.04%	
Cc1noc(C)c1-c1cc(NCc2cccnc2)ncn1	-4.51%	
CCOc1ccc2c(c1)cc(CN(C(=O)CC)C1CCCCC1)c1nnnn12		20 µM (active)
COc1ccc(COC(=O)N/N=C2/C[C@@H](O)[C@@H](O)[C@@H]3[C@@H]4C(=O)N([C@@H](C)c5ccccc5)C(=O)[C@H]4CC[C@@H]23)cc1	-0.62% [at 11.4 µM]	
Cc1ccccc1C(=O)O	5.98%	
O=C1OCCC=C1[C@@H](O)CCc1ccccc1	-4.2% [at 11.4 µM]	
O=c1[nH][nH]c(=O)c2cc(N3CCCC3)ccc12	5.03%	
CC(=O)Nc1nonc1-c1nc2ccccc2n1Cc1ccccn1	11.6%	
Oc1c(Cl)cc(Cl)c(Cl)c1Cc1c(O)c(Cl)cc(Cl)c1Cl		10 µM (active)
COC(=O)[C@@]1(Cc2ccccc2)[C@H]2c3cc(C(=O)N4CCCC4)n(Cc4ccc(C)o4)c3C[C@H]2CN1C(=O)c1ccccc1		1.58 µM (active)
CC(C)CO/N=C1/C[C@@H](O)[C@@H](O)[C@@H]2[C@@H]3C(=O)N(C[C@@H]4CCCO4)C(=O)[C@H]3CC[C@@H]12	4.27% [at 11.4 µM]	
CCC(=O)Nc1ccccc1N1CCN(S(C)(=O)=O)CC1	13%	
CC(C)(C)n1nc2c(c1NC(=O)c1ccc(S(=O)(=O)N3CCCC3)cc1)CS(=O)C2 (configuration not stated)	9.47%	
COc1ccc(C(=O)NC(=O)CSc2nnc(-c3ccco3)n2-c2ccccc2)cc1	24.9%	
COCCNC(=O)C(c1ccc(C)o1)N(Cc1cccs1)C(=O)c1snc(C(N)=O)c1N (configuration not stated)	-0.52%	
COc1ccc(C(=O)N2CCC3(CCCN(C(c4ccccc4)c4ccccc4)C3)CC2)cc1	20.6%	
O=C(O)CC(C(=O)O)C(CC(=O)O)C(=O)O (configuration not stated)	-7.18%	

SMILES	activation	Potency
COc1ccccc1C(=O)C(O)c1ccccc1OC (configuration not stated)	7.49%	
COC(=O)[C@@]1(Cc2ccc(F)cc2)[C@H]2c3cc(C(=O)N(C)C)n(CCc4c[nH]c5ccc(OC)cc45)c3C[C@H]2CN1C(=O)c1ccccc1	3.36%	
CO/N=C\[C@@H](C)[C@H](OCc1ccccc1)C(C)C	-0.643% [at 11.4 µM]	
Cc1ccc(C(=O)CSc2nnc(Cn3nnc4ccccc43)n2C)cc1	1.67%	
O=C(c1ccc([N+](=O)[O-])cc1)[C@@H](Br)[C@@H](Br)c1ccnc2ccccc12	8.13% [at 11.4 µM]	
COc1ccc(OCc2cccc(C(=O)N3CCCC3)c2)cc1	8.91%	
COc1ccc(NS(=O)(=O)c2ccc(NC(=O)C(C)(C(F)(F)F)C(F)(F)F)cc2)nn1	0.701%	
CCC[C@@H]1C[C@@]1(CCC)[C@@H](NC(=O)c1ccccc1)c1ccc(C(=O)OC)cc1		7.94 µM (active)
CCCNC(=O)OC[C@@H]1O[C@H](c2ccccc2)C=C[C@@H]1Oc1ccc(OC)cc1	1.38% [at 11.4 µM]	
COC(=O)[C@@]1(Cc2ccc(OC)cc2)[C@H]2c3cc(C(=O)N4CCCC4)n(Cc4ccc(OC(F)(F)F)cc4)c3C[C@H]2CN1C(=O)c1ccccc1		2.51 µM (active)
CCC(C)(C)N=C(NC#N)Nc1cccnc1	0.273%	
Cc1nc2cnc(Nc3ccccc3)nc2n(Cc2ccc(F)cc2)c1=O	26.3%	
COC(=O)c1ccc(COC(=O)c2c(C)nn(Cc3ccccc3Cl)c2Cl)o1		15.8 µM (active)
COCc1nc2ccccc2n1Cc1ccccc1Br		31.6 µM (active)
O=C(c1cccc(F)c1)N1CCC2(CCCN(Cc3ccncc3)C2)CC1	24.7%	
CCCn1c(-c2ccc(F)cc2)nc2c(NCC3CCCN3CC)nc(C)nc21 (configuration not stated)		15.8 µM (active)
CCC[C@@H]1C[C@@]1(CCC)C(NC(=O)c1ccc(-c2ccccc2)cc1)c1cccc(Cl)c1 (some centres not stated)	-2.94%	
CCCC(=O)N1c2ccc(-c3csc(N)n3)cc2CC1C (configuration not stated)	-11.7%	
N[C@H](C(=O)O)c1ccc(C(=O)O)c(O)c1	-2.63%	
COCCn1c(C)cc(C(=O)CSc2ncnc3sc4c(c23)CCC4)c1C	21.4%	
CN(C)c1ccc(NC(=O)c2ccncc2)c2ccccc12	-2.48%	
O=S(=O)(c1cccs1)N1CCN(Cc2ccccc2)CC1	8.66%	
Cc1ccc(C(C(=O)NC2CCCCC2)N(C(=O)c2csnn2)C2CC2)o1 (configuration not stated)	17.2%	
